For this assay, the target named is Shiga toxin 2 (Escherichia coli O157:H7) (UniProt P09385+P09386). The experiment in a line: E. coli 0.157:H7 Shiga Toxin SOP - stx2 screening assay. Further details: scale not given: direction of the effect not stated beside the values. It is filed as functional. As to conditions: 30 µM.
Turning to `CNC(=O)CCCNCc1c(C(C)C)nn(C)c1N(C)C`, the Percent Effect stood at 3.71%. Next, `Cn1cc(C2CCCN2C(=O)CCCOCc2ccccc2)cn1` (centres undefined): -16.1%; `COC(=O)C(c1cc(F)ccc1F)N(C)C(=O)c1csnn1` (centres undefined): -19.1%. Next, `Cc1ccc(N2CCC3(CCN(C(N)=O)CC3)CC2)nn1`: -2.18%; `COc1c(CNCc2ccc(C(=O)NC3CC3)cc2)c(C)nn1C`: -14.2%; `O=C(NCCOc1ccc2c(c1)CCC2)N1CCS(=O)(=O)CC1`: -52.5%. Then `COCCN1C[C@H]2[C@@H](C1)N(Cc1ccc(C)o1)CC[C@H]2OC`, with -28.9%; and `CNc1cc2c(nn1)CCN(C(=O)c1ccoc1)C2`, with 28.5%; and `COc1cccc(-n2nnc(C(=O)N3CCNC(=O)C3)c2C)c1`, with -7.95%. `O=C(COc1cccc(Br)c1)N1CCOCC1c1ncon1` (centres undefined): the Percent Effect was 9.16%. Next, `C[S+]([O-])c1nncn1CC(=O)c1ccc2c(c1)CCO2` (centres undefined): -38.1%. Turning to `Cc1ccc(CN2CCn3c(C(=O)N(C)C)cnc3C2)s1`, the Percent Effect is -13.3%.

Consider `O=C(CN1CCCCC1C1OCCO1)Nc1ccc(F)c(F)c1` (centres undefined), for which the Percent Effect is 3.89%. For the compound `Cc1nc(CN2C[C@@H]3CN(C(=O)c4cnccn4)C[C@@H]3C2)cs1`, the Percent Effect was found to be 1.79%. Then `COc1ccc(CN(C)C(=O)CCC(=O)c2cccs2)c(OC)c1OC`, with 0.732%; and `Cn1cnc2c1C(COCc1ccccc1)N(Cc1ccncc1)CC2` (centres undefined), with -1.07%; and `CCCn1nc(C2CCNCC2)n(Cc2ccccc2)c1=O`, with -6.93%.

With `Cc1nc(C)n(CC2CCCN2Cc2cn3c(C)cccc3n2)n1` (centres undefined), the Percent Effect was -2.35%. Next, `Cc1ccc(CN2CCCn3c(nc(CN4CCCC4)cc3=O)C2)s1`: 7.63%; `CC(C)OCCN(Cc1cccc(O)c1)C1CCC(O)CC1` (centres undefined): -13.5%. As to `Fc1cnc(N2CCn3cc(CNc4ccccn4)nc3C2)nc1`, the Percent Effect was -67.4%. Next, `CC(Nc1cccc(CN2CCOC2=O)c1)C(=O)NC(N)=O` (centres undefined): -7.19%; `COc1ccc(C(CNC(=O)Nc2cn[nH]c2)N2CCOCC2)cc1` (centres undefined): 23.8%. For `Cc1nnc(NC(=O)NCc2cc(F)cc(F)c2)s1`, the Percent Effect turned out to be 29.7%. Next, `CC(C)c1ncncc1C(=O)N1CCN(Cc2cscn2)CC1`: -22.9%. Next, `Cc1cccnc1C(=O)N1CCCC(c2[nH]ncc2S(C)(=O)=O)C1` (centres undefined): 15.7%; `Cc1n[nH]c(=O)c2c(NC(=O)CN3CCOC(C)C3)oc(C)c12` (centres undefined): -52.2%; `Cc1ccc(-c2nc(CN3CCCC3Cn3cc(C)cn3)no2)cc1` (centres undefined): -24.5%.

Regarding `Cc1ccc(C(CNCC2CC2)N2CCOCC2)s1` (centres undefined), the Percent Effect is -22.1%. Then `CC1(C)Cc2ccccc2-c2nc(NCCO)[nH]c(=O)c21`, with 0.00332%; and `CC(=O)N1CCCC1c1ccc(C(=O)N2CCOCC2)s1` (centres undefined), with -18.8%; and `O=C(c1cc2cc(F)ccc2[nH]1)N1CCC(Nc2cccnn2)CC1`, with -83.2%. Then `CO[C@H]1CCN(c2ncccn2)[C@H]1Cc1ccccc1`, with -19.4%. Then `Cc1c(C(=O)NCC(C)C)nnn1-c1cccc2c1CCN(C)C2`, with -7.34%; and `Cc1ccc(C(=O)N2CCSCC2)cc1NC(=O)Cn1cncn1`, with -22.8%. As to `CCc1nccn1C1CCCN(C(=O)Cc2n[nH]c3ccccc23)C1` (centres undefined), the Percent Effect was found to be 13.1%.

Regarding `Cc1cnc(N)c(C(=O)C2CCN(C(=O)c3ccccc3F)CC2)c1`, the Percent Effect is -8.93%. Then `CN1CCN(C(=O)[C@@H]2CCO[C@@H]3CCN(c4ncccn4)C[C@@H]32)CC1`, with -16.6%; and `Cc1cnc(N2C[C@H]3C[C@H](C(=O)N(C)C)[C@@H](C2)O3)nc1`, with -23.4%.

(Values after ChEMBL document CHEMBL3988442, “University of Dundee, Small-Polar-MMV Screening Library” (2021).)
